According to PubChem BioAssay AID1345082 (National Center for Advancing Translational Sciences (NCATS), 2018):
Out of some 94,000 compounds screened, about 4,000 (4.3%) were called active. Inconclusive results (about 29%) are left out. The sample holds actives, similar compounds and a random draw of the others, so the mix is not that of the screen. A number with no mark means an inactive call. Calls follow the shape of the dose curve; as a rule, active = well fitted inhibition curve with a large enough effect; inconclusive = small, poorly fitted or top-dose-only effect; inactive = no such curve, though single readings can be large or run the other way.

Assay: Cytotoxic Profiling in NIH 3T3 Cell Line of Diverse Libraries Using Quantitative High-Throughput Screening; also: nearly all actives have a fitted effect of over 55% in size
Details: NIH 3T3 viability, CellTiter-Glo ATP luminescence, 48-72 h; series mostly up to 96.7 µM; activity change, negative = cytotoxicity: at the top concentration
Source text: Cell-based phenotypic screening is a commonly used approach to discover biological pathways, novel drug targets, chemical probes and high-quality hit-to-lead molecules. Many hits identified from high-throughput screening campaign are ruled out through a series of follow-up potency, selectivity/specificity, and cytotoxicity assays. Prioritization of molecules with little or no cytotoxicity for a more in-depth downstream evaluation influence the future direction of projects, so cytotoxicity profiling of the screening libraries at early stage is essential for increasing the likelihood of candidate success. In this study, we analyzed results from a cell-based cytotoxicity screening campaign, comprising nearly 10,000 compounds in NCATS annotated libraries, and over 100,000 compounds in a diversity library, evaluated in four normal cell lines (HEK 293, NIH 3T3, CRL-7250 and HaCat) and a cancer cell line (KB 3-1, a HeLa subline) with overall screening outcomes, hit rates, pan-activity and selectivity. For the annotated library, we also examined the primary targets and mechanistic pathways regularly associated with cell death. To our knowledge, this is the first study to use high-throughput screening to profile large libraries for cytotoxicity assessment in both normal and cancer cell lines. In summary, the results generated here constitutes a valuable resource for the scientific community and provides insight on identifying cytotoxic compounds with particular mechanisms of action, and prioritizing compounds with suitable cytotoxicity profile for further evaluation.
NIH 3T3 cells were seeded into white 1536-well plates using a Multidrop Combi peristaltic dispenser (ThermoFisher, Waltham, MA) at a density of 400 cells/well in 5 uL of medium respectively. A pintool (Kalypsys) was used to transfer 23 nL of compound solution to the 1536-well assay plates. After 48 or 72 hr incubation at 37 degree Celsius, 5% CO2 and 95% humidity, 2.5 uL of CellTiter-Glo (Promega) was dispensed into each well using a dispenser (Aspect Automation, St. Paul, MN) with solenoid valves (Lee Valves, Westbrook CT). Plates were left at room temperature for 10 min before imaging the ATP-coupled luminescence using a ViewLux microplate imager (PerkinElmer, Waltham, MA).
% is scaled to controls: 0 for no effect and ±100 for the full control effect; potency is read from the fitted curve at half-maximal effect.

Row | Compound | activity change, negative = cytotoxicity | Potency | outcome
1 | CCCCc1cn(C[C@H]2CC3CCN2C[C@@H]3C(=O)NCc2ccccc2)nn1 (stereo not given in full) | -15.6% [at 174 µM] | – | –
2 | O=C([C@H]1CN2CCC1C[C@@H]2Cn1cc(-c2ccccc2)nn1)N1CCOCC1 (stereo not given in full) | 1.2% [at 174 µM] | – | –
3 | COc1ccccc1-c1cc([C@H]2CN3CC[C@H]2C[C@@H]3CNC(=O)c2ccco2)n(C)n1 | -8.76% [at 174 µM] | – | –
4 | COc1ccc(-c2cc([C@H]3CN4CC[C@H]3C[C@@H]4CNC(=O)c3ccccc3)n(C)n2)cc1OC | -22.8% | – | –
5 | Cc1nc(-c2ccc(C(F)(F)F)cc2)cc([C@H]2CN3CC[C@H]2C[C@@H]3CNC(=O)c2ccco2)n1 | – | 25.1 µM (active) | –
6 | CCC(CC)c1cc([C@H]2CN3CC[C@H]2C[C@@H]3CNC(=O)NCc2ccccc2)nc(-c2ccncc2)n1 | – | 20 µM (active) | –
7 | O=C1NC2(Cc3ccccc31)CN(Cc1ccncc1)C2 | -1.85% [at 138 µM] | – | –
8 | O=[N+]([O-])c1ccc(N2CC3CCC(C2)N3CC(F)(F)F)nc1 | – | – | inactive
9 | O=[S+]1([O-])NCC2(CCN(Cc3cccnc3)C2)Oc2ncccc21 (stereo not given) | – | – | inactive
10 | CNC1CCOCC1 | -5.51% [at 230 µM] | – | –
11 | COc1cc2c(cc1-c1ccncc1)NC(=O)C21CCN(C(C)=O)CC1 | – | 28.2 µM (active) | –
12 | CCCCc1cn(C[C@H]2C[C@@H]3CCN2C[C@@H]3C(=O)NCCNC(C)=O)nn1 | -17.5% [at 174 µM] | – | –
13 | Cc1ccc([C@@H]2CN(Cc3ncc[nH]3)[C@@H]3C4CCN(CC4)[C@@H]32)cc1 | -1.78% | – | –
14 | COc1cc2c(cc1OCc1ccccc1)NC(=O)C21CCN(C(=O)C(C)C)CC1 | – | 14.1 µM (active) | –
15 | FC(F)(F)CN1C2CCC1CN(c1cccc(Cl)n1)C2 | -0.118% | – | –
16 | COc1ccc([C@@H]2CN(C(=O)c3c(C)noc3C)[C@@H]3C4CCN(CC4)[C@@H]32)cc1 | -2.69% | – | –
17 | O=C(N1[C@H]2CC[C@@H]1c1cnc(-c3ccccc3)nc1C2)C1(c2ccccc2)CC1 | -26.1% | – | –
18 | Cn1cccc1CN1CCC2(COc3ccncc3[S+](=O)([O-])N2)C1 (stereo not given) | -1.63% | – | –
19 | CCOC(=O)[C@H]1CN(C(=O)N2CCOCC2)[C@]2(C)C(=O)N(CC(=O)N(C)C)c3ccccc3[C@H]12 | -22.1% [at 46.1 µM] | – | –
20 | Cc1ccccc1-c1ccc2n(c1=O)C[C@H]1C[C@@H]2CN(C(=O)CSCC(=O)O)C1 | 3.5% [at 174 µM] | – | –
21 | CN(C)[C@@H]1CN(C(=O)Cc2ccc(F)cc2)C[C@H]1CO | 1.09% | – | –
22 | CCC(CC)c1cc([C@H]2CN3CC[C@H]2C[C@@H]3CNS(=O)(=O)Cc2ccccc2)nc(-c2ccncc2)n1 | – | 22.4 µM (active) | –
23 | CC(C)N1CC2CCC(C1)N2C(=O)N1CCCC1 | 0.693% [at 138 µM] | – | –
24 | O=C1NC2(Cc3ccccc31)CN(CC1CC1)C2 | 0.241% [at 174 µM] | – | –

Row | Compound | activity change, negative = cytotoxicity | Potency | outcome
25 | CCCSc1ncc(CN2CC[C@H]3CNC[C@H]32)cn1 | -19.6% | – | –
26 | COc1ccc(C(=O)NC[C@H]2C[C@@H]3CCN2C[C@@H]3c2cc(-c3ccccc3)nn2C)cc1 | – | 89.1 µM (active) | –
27 | CC(C)NC(=O)NC[C@H]1C[C@@H]2CCN1C[C@@H]2CN1CCCC1 | – | – | inactive [at 174 µM]
28 | CCOC(=O)[C@H]1CN(C(=O)c2cc3ccccc3s2)[C@]2(C)C(=O)Nc3ccccc3[C@H]12 | -34.2% [at 46.1 µM] | – | –
29 | CC(C)N1C[C@@H]2OCC(=O)N(Cc3cccnc3)[C@@H]2C1 | -15.6% [at 230 µM] | – | –
30 | Cc1nc(-c2ccccc2)cc([C@H]2CN3CC[C@H]2C[C@@H]3CNC2CCOCC2)n1 | – | 31.6 µM (active) | –
31 | Cn1nc(-c2cccs2)cc1[C@H]1CN2CC[C@H]1C[C@@H]2CNC(=O)CCCC(=O)O | – | – | inactive [at 174 µM]
32 | COc1ccc(CC(=O)N2Cc3ccccc3CC3(CCCN3C)C2)cc1 (stereo not given) | -27.9% | – | –
33 | CN(CCc1ccccn1)C[C@H]1CN2CC[C@H]1C[C@@H]2CNC(=O)c1ccccc1 | -25% [at 174 µM] | – | –
34 | Cc1ccc(C(=O)N2CCC3(CC2)c2nccn2-c2ccccc2CN3C)cc1C | -2.76% | – | –
35 | C=CCN(C)C[C@H]1CN2CC[C@H]1C[C@@H]2CNC(=O)Nc1cccc(SC)c1 | – | 100 µM (active) | –
36 | COc1ccc(-c2cc([C@H]3CN4CC[C@H]3C[C@@H]4CNS(=O)(=O)Cc3ccccc3)n(C)n2)cc1OC | -25.7% | – | –
37 | CCCS(=O)(=O)NC[C@H]1C[C@@H]2CCN1C[C@@H]2c1cc(C2CCCC2)nn1C | -27.6% [at 174 µM] | – | –
38 | COc1ccc(-c2cc([C@H]3CN4CC[C@H]3C[C@@H]4CNC(=O)C3CC3)n(C)n2)cc1OC | -23.3% [at 174 µM] | – | –
39 | CC(=O)NCCNC(=O)[C@H]1CN2CCC1C[C@@H]2Cn1cc(-c2ccc(C(C)(C)C)cc2)nn1 (stereo not given in full) | -6.09% | – | –
40 | COc1cc2c(cc1OCc1ccccc1)NC(=O)C21CCN(CCC(C)C)CC1 | – | 89.1 µM (active) | –
41 | CC1=NOC2(CCN(Cc3cncs3)C2)C1 (stereo not given) | – | – | inactive [at 138 µM]
42 | Cc1nc(-c2ccc(C(F)(F)F)cc2)cc([C@H]2CN3CC[C@H]2C[C@@H]3CNC(=O)C2CCC2)n1 | – | 20 µM (active) | –
43 | COc1ccccc1-c1cc([C@H]2CN3CC[C@H]2C[C@@H]3CNC(C)=O)n(C)n1 | – | – | inactive [at 174 µM]
44 | CCNC(=O)N1CC2CN(C(C)C)CC(C1)O2 | -0.941% | – | –
45 | Cn1cc(CN2CCN(C(=O)COc3ccc(F)cc3)CC2)ccc1=O | -12.8% | – | –
46 | CN(Cc1ccccc1)C[C@H]1CN2CC[C@H]1C[C@@H]2CNC(=O)Nc1cccc(C#N)c1 | – | 100 µM (active) | –
47 | O=S(=O)(NC[C@H]1C[C@@H]2CCN1C[C@@H]2CN1CCCCC1)c1ccc(Cl)cc1 | -27.6% [at 174 µM] | – | –
48 | CN(C)C(=O)[C@H]1CN2CCC1C[C@@H]2Cn1cc(-c2ccc(-c3ccccc3)cc2)nn1 (stereo not given in full) | -19.8% [at 174 µM] | – | –

Row | Compound | activity change, negative = cytotoxicity | Potency | outcome
49 | C#C[C@H]1CN2CC[C@H]1C[C@@H]2CNC(=O)C1CC1 | – | – | inactive [at 230 µM]
50 | Cc1ccc(S(=O)(=O)NC[C@H]2C[C@@H]3CCN2C[C@@H]3CN2CCN(c3ncccn3)CC2)cc1 | -13.2% | – | –
51 | CCCNC(=O)OC[C@H]1C[C@@H]2CCN1C[C@@H]2c1cc(-c2ccc(OC)c(OC)c2)nn1C | -28.8% | – | –
52 | COCCC(=O)N1CCC2(CC1)c1nccn1-c1ccccc1CN2CC(C)C | – | – | inactive
53 | FC(F)(F)CN1C2CCC1CN(c1ccc(Cl)nn1)C2 | 1.46% | – | –
54 | CC[C@H]1CN2CC[C@H]1C[C@@H]2CNCc1cccc(C#N)c1 | -7.23% [at 230 µM] | – | –
55 | O=S1(=O)NCC2(CCN(Cc3ccc(Cl)s3)C2)Oc2ncccc21 (stereo not given) | – | – | inactive
56 | Cc1noc(C)c1CC(=O)N1[C@H]2CC[C@@H]1c1cnc(-c3ccccc3)nc1C2 | -24.3% | – | –
57 | CCC(=O)N1CCC2(CC1)c1nccn1-c1ccccc1CN2CC(C)C | -8.23% | – | –
58 | O=C(NC[C@H]1C[C@@H]2CCN1C[C@@H]2CN1CCN(c2ncccn2)CC1)c1ccc(C(F)(F)F)cc1 | -23.7% | – | –
59 | COc1ccccc1-c1cc([C@H]2CN3CC[C@H]2C[C@@H]3CNC(=O)c2ccco2)nc(C)n1 | -11.9% [at 174 µM] | – | –
60 | CC[C@H]1CN2CC[C@H]1C[C@@H]2CNC(=O)c1ccc(N(C)C)cc1 | 2.42% [at 174 µM] | – | –
61 | CC1=NOC2(CCN(Cc3c[nH]c4ccccc34)CC2)C1 | – | – | inactive [at 138 µM]
62 | Cc1nc(-c2ccccc2)cc([C@H]2CN3CC[C@H]2C[C@@H]3CNC2CCN(C)CC2)n1 | – | 56.2 µM (active) | –
63 | Cn1nc(-c2cccs2)cc1[C@H]1CN2CC[C@H]1C[C@@H]2CNC(=O)Nc1ccccc1 | – | 100 µM (active) | –
64 | O=C(O)COCC(=O)N1C[C@@H]2C[C@H](C1)c1c(-c3ccc4ccccc4c3)ccc(=O)n1C2 | 0.104% [at 174 µM] | – | –
65 | COc1ccc(-c2cn(C[C@H]3C[C@@H]4CCN3C[C@@H]4C(=O)NCc3ccccc3)nn2)cc1 | -24.5% [at 174 µM] | – | –
66 | O=C(Cc1ccc(F)cc1)N1CCN(C2CCN(Cc3cccnc3)C2=O)CC1 (stereo not given) | -13.6% | – | –
67 | Cc1nc(-c2ccc(N(C)C)cc2)cc([C@H]2CN3CC[C@H]2C[C@@H]3CNC(=O)C2CCC2)n1 | – | 89.1 µM (active) | –
68 | COc1cc2c(cc1OC1CCCC1)NC(=O)C21CCN(C(=O)c2ccnn2C)CC1 | -19.9% [at 138 µM] | – | –
69 | O=C(COc1ccccc1)N1C[C@@H]2C[C@H](C1)c1c(-c3ccccc3F)ccc(=O)n1C2 | -8.23% [at 174 µM] | – | –
70 | Cc1ccc([C@@H]2CN(C(=O)c3ccco3)[C@@H]3C4CCN(CC4)[C@@H]32)cc1 | -8.11% | – | –
